# Screening data as filed in PubChem.
# MCF10A rereplic = inducers of DNA re-replication in MCF 10A breast cells | MCF 10A DNA re-replication, Hoechst nuclear intensity, 48 h | Potency, µM (titrated, usually from 46.1 µM), for inactives: top-dose activity, positive = re-replication, actives largely listed as activators | 350,000 compounds, 2.9% hits | AID 624296; further: % of control where 0% means no effect; nearly all actives have a fitted effect of over 50% in size
# KB-V1 cytotox = kills drug-selected multidrug resistant KB-V1 cells; 400,000 compounds, 3.4% hits; KB-V1 MDR cells viability, CellTiter-Glo, 72 h; Potency, µM (top dose mostly 46.1 µM), hits mostly cytotoxic; further: on the % scale 0 is the no-effect control and ±100 the full control effect; nearly all actives have a fitted effect of over 60% in size
#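 Potencies derive from concentration-effect curves fitted to normalized luminescence (CellTiter-Glo) of KB-V1 cells treated for 72 h at 37 degrees C in phenol-red-free DMEM containing 10% FBS.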
# SW480 rerep = inducers of DNA re-replication in SW480 colon cancer cells. SW480 DNA re-replication, Hoechst DNA content imaging, 48 h. 340,000 compounds, 1.8% hits. Potency, µM (highest dose often 46.1 µM), for the others: top-dose re-replication activation, actives largely listed as activators; further: % of control where 0% means no effect; nearly all actives have a fitted effect of over 55% in size
#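 Treated cells incubate 48 hr (37 C, 5% CO2), are stained 40 min with Hoechst, and nuclear fluorescence is enumerated; a rise in nuclei with high DNA signal marks re-replication.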
# HT1080 IDH1KD tx = kills HT-1080 cells with IDH1 knockdown | HT-1080 IDH1 knockdown viability, ATP luminescence, 48 h | Potency, µM (doses to about 46.1 µM), for the others: at the highest dose activity, negative = toxicity, actives largely listed as cytotoxic | 360,000 compounds, 2% hits;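 further: 0% = DMSO wells and -100% = cell-free medium wells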
#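 Using the IDH1-knockdown HT-1080 line run in the same batch and compound series as the NT line, viability after 48 h at 37 °C was determined by CellTiter-Glo luminescence and expressed as % activity.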
# HT1080NT lethal = kills 2HG-producing HT-1080-NT fibrosarcoma cells | HT-1080-NT fibrosarcoma viability, CellTiter-Glo ATP luminescence, 48 h | 360,000 compounds, 1.6% hits | Potency, µM (doses to about 46.1 µM), for inactives: top-dose activity, negative = less viability, usual class: cytotoxic | AID 686970;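 further: NT is the 2HG producing partner of a matched IDH1 knockdown line; 0% = DMSO-treated cells and -100% = media-only wells without cells; nearly all actives have a fitted effect of over 55% in size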
#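 Compounds were tested in concentration-response format on HT-1080-NT cells for 48 hours at 37 degrees C. Cell viability came from CellTiter-Glo luminescence; curves were classified by r2, response magnitude and activity.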
# KB-3-1 tox = kills parental KB-3-1 adenocarcinoma cells; KB-3-1 viability, CellTiter-Glo ATP luminescence, 72 h; AID 1347075; 400,000 compounds, 1.4% hits; Potency, µM (highest dose often 46.1 µM), hits mostly cytotoxic; further: on the % scale 0 is the no-effect control and ±100 the full control effect; nearly all actives have a fitted effect of over 60% in size
#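 Screening of KB-3-1 cells (DMEM, 10% FBS, phenol-red free) ran from lowest to highest compound concentration; after 72 h at 37 °C viability was read luminescently and curves fitted.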
# * hit, by the source's call; i = inactive; ? = inconclusive; . = no result given; [ ] = dose if it differs, or a comment. Shown are actives, neighbours in structure and some others; about 7.9% of the full set was active somewhere. The call rests on the fitted dose curve; in most records, active means well fitted curve in the direction sought with a large enough effect; inconclusive means small, poorly fitted or top-dose-only effect, or another doubt; inactive means no such curve, though single readings can be large; an effect the other way counts as inactive or inconclusive. Potency means the concentration at half of the fitted maximal effect.
SMILES,MCF10A rereplic,KB-V1 cytotox,SW480 rerep,HT1080 IDH1KD tx,HT1080NT lethal,KB-3-1 tox
O=C(N/N=C/c1ccc2c(c1)OCO2)c1cccc2ccccc12,16µM*,?,103%,?,?,?
COc1ccc(S(=O)(=O)c2cc(NS(=O)(=O)c3ccc(Cl)cc3)c(C)c(C)c2O)cc1,.,i,.,.,.,i
COc1cccc(CNC(=O)c2ccc(-c3nc(CS(=O)c4ccccc4)c(C)o3)cc2)c1 (centres undefined),.,i,.,.,.,i
COc1cc(S(=O)(=O)n2ccc(C)n2)c(C)cc1C,.,i,.,0%,-1%,i
CCOC(=O)c1[nH]c(C)c(CCC(=O)Nc2cc(Cl)ccc2C)c1C,.,i,.,.,.,i
O=C(NCc1ccco1)C12CC3CC(C1)CC(C(=O)NCc1ccco1)(C3)C2,-2%,21µM*,-3%,2%,-16%,i
Cc1oc(-c2ccccc2F)nc1CS(=O)(=O)CC(=O)N1CCCCCC1,-3%,i,0%,-1%,-4%,i
COc1cc2c(cc1OC)CN(C(=O)c1ccc(OC)c(S(=O)(=O)N3CCCC3)c1)CC2,3%,?,?,-16%,-6%,i
Brc1ccc(-c2ccc(/C=N/Nc3nc4ccccc4[nH]3)o2)cc1,12µM*,i,5.8µM*,?,?,i
COC(=O)C[C@@H]1CC[C@H](NS(=O)(=O)c2ccccc2F)[C@@H](CO)O1,.,i,.,19%,4%,i
CC1(COc2ccc(CC3SC(=O)NC3=O)cc2)CCCCC1 (centres undefined),?,.,12%,.,.,.
CCC(=O)N1CCc2cc(Br)cc(S(=O)(=O)CCC(=O)N3CCN(c4cccc(C(F)(F)F)c4)CC3)c21,.,i,.,.,.,i
CC1(C)SC(=S)N(Cc2ccc3c(c2)OCO3)C1N(O)C(=O)NC1CCCCC1 (centres undefined),0%,15µM*,6%,0%[9.24 µM],-2%,?
O=[N+]([O-])c1ccc(/C=C2\CCC(C3=CCCC3)=C2N2CCOCC2)cc1,23µM*,?,?,-17%,1%,i
CCC(=O)Nc1ccc(S(=O)(=O)NCc2cccn2Cc2cccc(C)c2)cc1,.,i,.,.,.,i
CCOC(=O)c1ccc(NC(=O)COc2ccc(CNCCO)cc2OCC)cc1,0%,i,-1%,?,?,i
COc1ccc(NC(=O)CN(C)C(=O)C(NC(=O)c2ccco2)C(C)C)cc1 (centres undefined),-4%,i,-2%,3%,-2%,i
Cc1nn(C)cc1C(C(=O)NC1CCCCC1)N(C(=O)Cn1nnc2ccccc21)c1ccc(F)cc1 (centres undefined),26µM*,i,?,17%,-1%,i
Cc1ccc(CNC(=O)COCc2cc(-c3cccs3)on2)cc1,.,i,.,.,.,i
O=C(c1ccco1)N1CCN(c2nc(C(F)(F)F)nc3c2nnn3Cc2ccccc2)CC1,16%,2.3µM*,17%,?,?,?
O=C(Cn1c2ccccc2c(=O)c2ccccc21)Nc1ccccc1F,?,?,.,-24%,-2%,i
COc1ccc(N(C)S(=O)(=O)c2ccc3c(c2)n(C)c(=O)c(=O)n3C)cc1,.,i,.,.,.,i
O=C(CN1CC[n+]2c(-c3ccccc3)csc21)c1ccc(Br)cc1,6%,?,-8%,0%,21µM*,i
COc1ccc(CN2C[C@H]3CCCN3c3cc(Br)ccc3S2(=O)=O)cc1,1.2µM*,?,1.6µM*,2.6µM*,?,1.8µM*
O=S(NCc1ccccc1)C12CC3CC(CC(C3)C1)C2 (centres undefined),-6%,i,1%,0%,-1%,i
SMILES,MCF10A rereplic,KB-V1 cytotox,SW480 rerep,HT1080 IDH1KD tx,HT1080NT lethal,KB-3-1 tox
Cc1ccc(-n2ncc3c(NCCc4ccccc4)ncnc32)cc1,.,i,.,.,.,i
NNC(=O)c1oc2nc(-c3ccccc3)cc(-c3ccccc3)c2c1N,18µM*,i,?,-19%,6%,i
COc1cc(/C=C2\SC(=N)N(c3ccc(F)cc3)C2=O)ccc1O,18µM*,?,?,?,?,i
Cc1ccc(-c2nc3cnccn3c2Nc2ccccc2)o1,23µM*,?,?,7%,22%,i
Cc1ccc(-c2nc(C)sc2CC(=O)OCC(=O)Nc2cccc([N+](=O)[O-])c2)cc1,24%,i,-1%,-18%,-8%,i
CCN(CC)CCn1c2ccccc2c2nc3ccc([N+](=O)[O-])cc3cc21,?,i,21µM*,-30%,-28%,i
COc1cc2ccccc2cc1C(=O)N(CCN(C)C)c1nc2ccc(C)cc2s1,?,?,?,16µM*,23µM*,i
COC(=O)c1cc(=O)n(Cc2ccco2)c(=Nc2ccc(F)cc2)s1,?,23µM*,7%,?,23µM*,?
C[C@H](NC(=O)c1[nH]cnc1C(=O)Nc1ccccc1F)c1ccccc1,.,18µM*,.,-7%,-14%,?
COc1cc(OC)c(/C=C/c2nc3ccccc3o2)c(OC)c1,.,i,.,.,.,?
Cc1ccc(C)c(NC(=O)c2ccc3c(c2)CCN3S(C)(=O)=O)c1,.,i,.,12%,8%,i
COCCn1c(-c2ccc(-c3ccccc3Cl)o2)nc2c1c(=O)[nH]c(=O)n2CC(C)C,12µM*,i,?,-3%,3%,i
CN(Cc1nc2ccccc2c(=O)[nH]1)C(=O)COc1ccccc1Cc1ccccc1,21µM*,i,4%,?,-25%,i
O=C(c1ccco1)N1CCN(c2ncnc3c2nnn3Cc2ccccc2Cl)CC1,-8%,5.8µM*,-16%,-17%,2%,i
Clc1ccc(SCc2nc3ccccc3[nH]2)cc1,?,23µM*,1%,-18%,-14%,i
Cc1cc(C)cc(-n2c(C)cc(/C=N/NC(=O)c3ccncc3)c2C)c1,-28%,i,24%[1.84 µM],-19%,-30%,i
Cc1ccc(COc2cccc3c2CCN(Cc2ccc(F)cc2)C3=O)cc1,23%,5.8µM*,16%,-15%,-15%,?
Cc1ccc(CNC(=O)C(=O)Nc2c3c(nn2-c2ccc(F)cc2)CSC3)cc1,.,i,.,.,.,i
